# In publication PMC5540273 (PLoS ONE, 2017):
# Tested on: PIK3CB
# Conditions: concentration: 1 μM, replicates: in singlicate; n = 1
# 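Also: KINOMEscan kinase panel screen.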
row,Compound,%Inh
1,Cl.Cl.NC(CNC(=O)c1cc(Br)c(-c2ccnc3[nH]ccc23)s1)c1ccccc1 (centres unmarked) [GSK1322949],0%
2,Cl.Cl.NCC(NC(=O)c1cc(-c2cccnc2)c(-c2ccnc3[nH]ccc23)s1)c1ccccc1 (centres unmarked) [GSK1323434],0%
3,CC(C)c1nc(-c2ccc(F)c(NS(=O)(=O)c3c(F)cccc3F)c2)c(-c2ccnc(Nc3ccc(N4CCOCC4)nc3)n2)s1 [GSK1804250],0%
4,CC(=O)Nc1cn2nc(Oc3cccc(NC(=O)c4cccc(C(F)(F)F)c4)c3)ccc2n1,0%
5,COc1cc(Nc2nccc(N3CCC(NS(=O)(=O)c4ccc(NC(C)=O)cc4)CC3)n2)cc(OC)c1OC [GSK1379825],0%
6,Cn1cc(-c2cnc(N)c3c(-c4ccc5c(c4)CCN5C(=O)Cc4ccccc4)csc23)cn1 [GSK2593074],0%
7,Cc1ccc(NC(=O)c2ccnc(N3CCCCC3)c2)cc1-c1ccc(C(=O)NCC2CC2)cc1 [GW775610],0%
8,CCn1cnc2c(NCc3ccccc3)ncnc21 [SKF-96418],0%
9,Cc1ccc(NC(=O)c2cccc(N3CCCCC3)c2)cc1-c1ccc(C(=O)NCC2CC2)cc1 [GSK1917008],0%
10,COc1ccc(NC(=O)c2ccoc2)cc1-c1ccc(C(=O)NCC2CC2)cc1 [GW810437],24%
11,COc1cccc(CC(=O)N2CCc3cc(-c4cn(C)c5ncnc(N)c45)ccc32)c1 [GSK2608899],14%
12,CN1CCN(Cc2ccc(NC(=O)Nc3ccc(N(C)c4ccnc(Nc5ccc(CS(C)(=O)=O)cc5)n4)cc3)cc2)CC1.Cl [GW827654],16%
13,c1ccc(Oc2ccc(Nc3ccnc4cc(-c5ccc(CN6CCCCC6)o5)ccc34)cc2)nc1 [GW567143],0%
14,CN(c1ccc(F)c(NC(=O)c2cccc(OC(C)(C)C#N)c2Cl)c1)c1ccc2nc(NC(=O)C3CC3)sc2n1,9%
15,CCOc1nccc(-c2c(-c3ccc(F)cc3)ncn2C2CCNCC2)n1 [SB-249175],0%
16,CN(C)CCNS(=O)(=O)c1ccc(-c2ccnc3[nH]ccc23)cc1 [GSK977620],0%
17,CC(C)(C)c1ccc(C(=O)Nc2cn3cc(-n4ccnc4)ccc3n2)cc1,3%
18,Cn1cc(-c2ccc3c(c2)CCN3C(=O)Cc2cc(F)cc(F)c2F)c2c(N)ncnc21 [GSK2634140],62%
19,O=C(Nc1n[nH]c2nc(-c3ccccc3)ccc12)C1CC1 [SB-708999],0%

row,Compound,%Inh
1,O=C(Nc1n[nH]c2nc(-c3cccc(O)c3)ccc12)C1CC1 [SB-711805],0%
2,CN(C)CCOc1ccc(-c2cc(-c3ccc(Cl)c(O)c3)c(-c3ccncc3)[nH]2)cc1.Cl.Cl [SB-684387],54%
3,Cc1cc(-c2c(-c3ccc(F)cc3)ncn2CCCN2CCOCC2)nc(N)n1 [SB-222517],0%
4,CC(C)NCC(Cc1ccccc1)NC(=O)c1cc(Br)c(-c2ccnc3[nH]ccc23)s1.Cl.Cl (centres unmarked) [GSK1383281],0%
5,CNc1nccc(-c2ccc3c(N)n[nH]c3c2)n1 [GSK2206003],0%
6,O=C(Nc1n[nH]c2nc(-c3ccccc3O)ccc12)C1CC1 [SB-711880],0%
7,O=C1NC(=O)C(c2ccccc2Cl)=C1Nc1cccc(Cl)c1 [SB-342409],0%
8,Cc1nn2c(=O)cc(N3CCO[C@H](C)C3)nc2n1Cc1cccc(Cl)c1Cl [GSK2373693],0%
9,CCNc1nccc(-c2c(-c3ccc(F)cc3)ncn2C2CCN(C)CC2)n1,0%
10,COC(=O)Nc1nc2ccc(Oc3ccc(CC(=O)Nc4cc(C(F)(F)F)ccc4F)cc3)cc2[nH]1 [GW680903],0%
11,N#Cc1cnc2cc(-c3cnc(CNCCN4CCOCC4)s3)ccc2c1Nc1ccc(Oc2ccccc2)cc1 [GW664114],0%
12,COc1cccc(C2=C(Nc3cccc(O)c3)C(=O)NC2=O)c1 [SB-390771],0%
13,O=C(Nc1n[nH]c2cc(-c3cccs3)ccc12)C1CC1 [SB-731284],35%
14,Cc1ccc(O)cc1Nc1ccnc2ccc(C(C)(C)C)cc12 [GW856805],40%
15,Nc1cccc(-c2ccc3c(N)n[nH]c3c2)c1 [GSK2193613],40%
16,Fc1cc(Cl)ccc1Nc1ccnc2cc(-c3ccc(CN4CCOCC4)o3)ccc12 [GW560109],0%
17,Nc1ncc(-c2ccc3nccc(-c4ccncc4)c3c2)cc1S(=O)(=O)N1CCCCC1 [GSK1693850],96.9%
18,Nc1ncnc2scc(-c3ccc(NC(=O)Cc4cc(F)ccc4F)cc3)c12.O=C(O)C(F)(F)F [SB-731254-M],0%

# Tested on: PIK3CD
# Conditions: concentration: 1 μM, replicates: in singlicate; n = 1
row,Compound,%Inh
1,Cl.Cl.NC(CNC(=O)c1cc(Br)c(-c2ccnc3[nH]ccc23)s1)c1ccccc1 (centres unmarked) [GSK1322949],0%
2,Cl.Cl.NCC(NC(=O)c1cc(-c2cccnc2)c(-c2ccnc3[nH]ccc23)s1)c1ccccc1 (centres unmarked) [GSK1323434],2%
3,CC(C)c1nc(-c2ccc(F)c(NS(=O)(=O)c3c(F)cccc3F)c2)c(-c2ccnc(Nc3ccc(N4CCOCC4)nc3)n2)s1 [GSK1804250],10%
4,CC(=O)Nc1cn2nc(Oc3cccc(NC(=O)c4cccc(C(F)(F)F)c4)c3)ccc2n1,0%
5,COc1cc(Nc2nccc(N3CCC(NS(=O)(=O)c4ccc(NC(C)=O)cc4)CC3)n2)cc(OC)c1OC [GSK1379825],91.6%
6,Cn1cc(-c2cnc(N)c3c(-c4ccc5c(c4)CCN5C(=O)Cc4ccccc4)csc23)cn1 [GSK2593074],0%
7,Cc1ccc(NC(=O)c2ccnc(N3CCCCC3)c2)cc1-c1ccc(C(=O)NCC2CC2)cc1 [GW775610],0%
8,CCn1cnc2c(NCc3ccccc3)ncnc21 [SKF-96418],0%
9,Cc1ccc(NC(=O)c2cccc(N3CCCCC3)c2)cc1-c1ccc(C(=O)NCC2CC2)cc1 [GSK1917008],25%
10,COc1ccc(NC(=O)c2ccoc2)cc1-c1ccc(C(=O)NCC2CC2)cc1 [GW810437],0%
11,COc1cccc(CC(=O)N2CCc3cc(-c4cn(C)c5ncnc(N)c45)ccc32)c1 [GSK2608899],0%
12,CN1CCN(Cc2ccc(NC(=O)Nc3ccc(N(C)c4ccnc(Nc5ccc(CS(C)(=O)=O)cc5)n4)cc3)cc2)CC1.Cl [GW827654],0%
13,c1ccc(Oc2ccc(Nc3ccnc4cc(-c5ccc(CN6CCCCC6)o5)ccc34)cc2)nc1 [GW567143],0%
14,CN(c1ccc(F)c(NC(=O)c2cccc(OC(C)(C)C#N)c2Cl)c1)c1ccc2nc(NC(=O)C3CC3)sc2n1,0%
15,CCOc1nccc(-c2c(-c3ccc(F)cc3)ncn2C2CCNCC2)n1 [SB-249175],18%
16,CN(C)CCNS(=O)(=O)c1ccc(-c2ccnc3[nH]ccc23)cc1 [GSK977620],9%
17,CC(C)(C)c1ccc(C(=O)Nc2cn3cc(-n4ccnc4)ccc3n2)cc1,0%
18,Cn1cc(-c2ccc3c(c2)CCN3C(=O)Cc2cc(F)cc(F)c2F)c2c(N)ncnc21 [GSK2634140],0%
19,O=C(Nc1n[nH]c2nc(-c3ccccc3)ccc12)C1CC1 [SB-708999],41%

row,Compound,%Inh
1,O=C(Nc1n[nH]c2nc(-c3cccc(O)c3)ccc12)C1CC1 [SB-711805],0%
2,CN(C)CCOc1ccc(-c2cc(-c3ccc(Cl)c(O)c3)c(-c3ccncc3)[nH]2)cc1.Cl.Cl [SB-684387],8%
3,Cc1cc(-c2c(-c3ccc(F)cc3)ncn2CCCN2CCOCC2)nc(N)n1 [SB-222517],0%
4,CC(C)NCC(Cc1ccccc1)NC(=O)c1cc(Br)c(-c2ccnc3[nH]ccc23)s1.Cl.Cl (centres unmarked) [GSK1383281],0%
5,CNc1nccc(-c2ccc3c(N)n[nH]c3c2)n1 [GSK2206003],0%
6,O=C(Nc1n[nH]c2nc(-c3ccccc3O)ccc12)C1CC1 [SB-711880],0%
7,O=C1NC(=O)C(c2ccccc2Cl)=C1Nc1cccc(Cl)c1 [SB-342409],0%
8,Cc1nn2c(=O)cc(N3CCO[C@H](C)C3)nc2n1Cc1cccc(Cl)c1Cl [GSK2373693],100%
9,CCNc1nccc(-c2c(-c3ccc(F)cc3)ncn2C2CCN(C)CC2)n1,0%
10,COC(=O)Nc1nc2ccc(Oc3ccc(CC(=O)Nc4cc(C(F)(F)F)ccc4F)cc3)cc2[nH]1 [GW680903],0%
11,N#Cc1cnc2cc(-c3cnc(CNCCN4CCOCC4)s3)ccc2c1Nc1ccc(Oc2ccccc2)cc1 [GW664114],7%
12,COc1cccc(C2=C(Nc3cccc(O)c3)C(=O)NC2=O)c1 [SB-390771],0%
13,O=C(Nc1n[nH]c2cc(-c3cccs3)ccc12)C1CC1 [SB-731284],0%
14,Cc1ccc(O)cc1Nc1ccnc2ccc(C(C)(C)C)cc12 [GW856805],56%
15,Nc1cccc(-c2ccc3c(N)n[nH]c3c2)c1 [GSK2193613],2%
16,Fc1cc(Cl)ccc1Nc1ccnc2cc(-c3ccc(CN4CCOCC4)o3)ccc12 [GW560109],21%
17,Nc1ncc(-c2ccc3nccc(-c4ccncc4)c3c2)cc1S(=O)(=O)N1CCCCC1 [GSK1693850],100%
18,Nc1ncnc2scc(-c3ccc(NC(=O)Cc4cc(F)ccc4F)cc3)c12.O=C(O)C(F)(F)F [SB-731254-M],0%
